Test results from PubChem BioAssay.
The source made the active and inactive calls.

Experiments:
[1] = optical density shifts of acrAB sulA E. coli – strain DRC41, OD650, 48 h, E. coli filamentation inducer project, primary screen (AID 1152); conditions: higher = more signal, called active from +8 up or from −8 down;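 further: E. coli MC1000 strain DRC41 lacking acrAB efflux pump and sulA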
[2] = probe aLefty1 binding on compound microarray – biochemical, small-molecule microarray, 635/667 nm fluorescence, primary screen (AID 1153); conditions: higher = more signal;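 further: score merges spot fluorescence with signal-to-noise ratio from the scanned slide images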
[3] = plasmodial surface anion channel blockers, osmotic lysis – cell-based, P. falciparum Indochina, OD700, 1 h, primary screen (AID 1154); conditions: P. falciparum Indochina infected RBC osmotic lysis, higher = more signal, called active from +8 up or from −8 down
[4] = plasmodial surface anion channel blockers, osmotic lysis – cell-based, P. falciparum Indochina, OD700, 2 h, primary screen (AID 1155);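 further: lysis reports solute entry through the parasite surface anion channel PSAC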; conditions: P. falciparum Indochina infected erythrocytes, higher = more signal, called active from +8 up or from −8 down
[5] = changes in parasitized red cell lysis, either direction – P. falciparum Indochina, OD700, 3 h, PSAC antagonist project, primary screen (AID 1156); conditions: P. falciparum-infected erythrocytes, osmotic lysis, higher = more signal, called active from +8 up or from −8 down
[6] = plasmodial surface anion channel blockers, osmotic lysis – cell-based, P. falciparum Indochina, OD700, 18 h, primary screen (AID 1157); conditions: P. falciparum Indochina infected erythrocytes, osmotic lysis OD700, 18 h; higher = more signal, called active from +8 up or from −8 down
[7] = S6 kinase pathway phospho-S6 level changes – cell-based, A549, cytoblot, luminescence, serum-stimulated, primary screen (AID 1158); conditions: 5 h, higher = more signal;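 further: serum-stimulated A549 lung adenocarcinoma cells; signal is phosphorylated S6 detected by cytoblot immunostaining with HRP secondary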
[8] = molecular target: NADPH oxidase 2 (Homo sapiens) (UniProt P04839); assay: compounds shifting NOX2 Amplex Red fluorescence – cell-based, HEK293-NOX2, PMA-stimulated, NOX inhibitor project, primary screen (AID 1159); conditions: 45 min, higher = more signal, called active from +8 up or from −8 down; further: test concentration not given here
[9] = molecular target: NADPH oxidase 4 (Homo sapiens) (UniProt Q9NPH5); assay: compounds shifting NOX4 Amplex Red fluorescence – cell-based, HEK293-NOX4, tetracycline-induced, NOX inhibitor project, primary screen (AID 1160); conditions: HEK293-NOX4, Amplex Red H2O2 fluorescence, 45 min; higher = more signal, called active from +8 up or from −8 down
[10] = molecular target: NADPH oxidase 5 (Homo sapiens) (UniProt Q96PH1); assay: compounds shifting NOX5 Amplex Red fluorescence – cell-based, HEK293-NOX5, NOX inhibitor project, primary screen (AID 1161); conditions: HEK293-NOX5, ionomycin, 45 min, higher = more signal
NADPH oxidase 5 (Homo sapiens), sequence (Q96PH1 whole entry, looked up): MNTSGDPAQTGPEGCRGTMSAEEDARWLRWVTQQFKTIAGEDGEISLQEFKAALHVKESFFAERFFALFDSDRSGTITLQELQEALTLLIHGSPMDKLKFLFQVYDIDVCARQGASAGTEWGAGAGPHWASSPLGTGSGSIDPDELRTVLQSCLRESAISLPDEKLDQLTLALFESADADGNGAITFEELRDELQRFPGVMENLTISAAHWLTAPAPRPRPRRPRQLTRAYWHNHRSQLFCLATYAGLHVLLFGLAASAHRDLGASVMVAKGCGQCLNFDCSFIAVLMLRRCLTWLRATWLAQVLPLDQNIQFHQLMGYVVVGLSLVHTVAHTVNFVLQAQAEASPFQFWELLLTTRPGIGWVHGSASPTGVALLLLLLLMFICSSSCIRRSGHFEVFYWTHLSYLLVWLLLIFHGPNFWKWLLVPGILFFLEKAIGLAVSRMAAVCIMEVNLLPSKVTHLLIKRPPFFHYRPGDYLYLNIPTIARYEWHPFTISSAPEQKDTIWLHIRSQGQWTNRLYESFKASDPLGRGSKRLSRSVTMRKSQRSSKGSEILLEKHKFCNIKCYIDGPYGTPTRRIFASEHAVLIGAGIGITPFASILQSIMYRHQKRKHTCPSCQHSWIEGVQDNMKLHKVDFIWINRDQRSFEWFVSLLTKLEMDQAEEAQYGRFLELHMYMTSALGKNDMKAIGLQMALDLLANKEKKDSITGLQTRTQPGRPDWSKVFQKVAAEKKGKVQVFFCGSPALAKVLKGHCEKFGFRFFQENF

NADPH oxidase 4 (Homo sapiens), sequence (Q9NPH5 whole entry, looked up): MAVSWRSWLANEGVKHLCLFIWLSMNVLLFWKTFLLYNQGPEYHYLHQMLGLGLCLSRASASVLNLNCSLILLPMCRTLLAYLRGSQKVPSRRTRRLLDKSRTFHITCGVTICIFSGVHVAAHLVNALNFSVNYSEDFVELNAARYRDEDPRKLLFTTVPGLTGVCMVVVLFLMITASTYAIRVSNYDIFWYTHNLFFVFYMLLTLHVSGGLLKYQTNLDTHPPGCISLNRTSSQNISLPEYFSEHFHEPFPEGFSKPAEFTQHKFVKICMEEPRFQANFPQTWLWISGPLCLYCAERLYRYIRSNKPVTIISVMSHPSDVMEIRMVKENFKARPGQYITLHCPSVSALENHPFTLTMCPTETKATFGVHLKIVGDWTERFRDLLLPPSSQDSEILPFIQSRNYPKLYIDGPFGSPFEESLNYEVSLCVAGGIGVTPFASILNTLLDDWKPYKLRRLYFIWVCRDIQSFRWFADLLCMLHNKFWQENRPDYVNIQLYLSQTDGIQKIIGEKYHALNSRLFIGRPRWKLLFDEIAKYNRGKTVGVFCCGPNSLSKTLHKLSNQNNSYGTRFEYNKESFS
NADPH oxidase 2 (Homo sapiens), sequence (P04839 whole entry, looked up): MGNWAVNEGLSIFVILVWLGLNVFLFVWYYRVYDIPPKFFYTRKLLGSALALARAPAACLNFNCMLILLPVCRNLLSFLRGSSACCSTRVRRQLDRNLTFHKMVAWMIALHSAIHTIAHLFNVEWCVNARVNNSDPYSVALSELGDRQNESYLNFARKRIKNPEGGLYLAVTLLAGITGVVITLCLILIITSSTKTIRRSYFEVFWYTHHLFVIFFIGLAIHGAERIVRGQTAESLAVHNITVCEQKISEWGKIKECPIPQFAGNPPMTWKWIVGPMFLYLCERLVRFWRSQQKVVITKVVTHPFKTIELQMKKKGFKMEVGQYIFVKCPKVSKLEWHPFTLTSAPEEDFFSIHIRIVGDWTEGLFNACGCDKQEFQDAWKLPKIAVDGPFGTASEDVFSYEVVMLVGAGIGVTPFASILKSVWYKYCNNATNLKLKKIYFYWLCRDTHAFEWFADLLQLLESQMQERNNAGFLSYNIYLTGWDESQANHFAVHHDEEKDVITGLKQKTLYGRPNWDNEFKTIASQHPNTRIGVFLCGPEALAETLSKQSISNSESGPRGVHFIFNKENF

| SMILES | z-score [1] | composite z-score [2] | z-score [3] | z-score [4] | z-score [5] | z-score [6] | z-score [7] | z-score [8] | z-score [9] | z-score [10] |
| --- | --- | --- | --- | --- | --- | --- | --- | --- | --- | --- |
| O=C1O[C@H](c2ccccc2)[C@H](c2ccccc2)N2[C@H]1[C@@H](C(=O)O)[C@]1(C(=O)Nc3ccc(C#CCCO)cc31)[C@H]2c1ccccc1OCCO | -0.443 (inactive) | 0.0026 | 0.396 (inactive) | -0.353 (inactive) | -1.27 (inactive) | 0.173 (inactive) | -0.0545 | 1.93 (inactive) | 0.226 (inactive) | 0.636 |
| CCCCCN1CC=CC23O[C@@H]4/C=C\CCCOC(=O)C4[C@H]2C(=O)N(C(C)CO)[C@@H]3C1=O (stereo not given in full) | 1.2 (inactive) | -0.0984 | 1.47 (inactive) | 0.175 (inactive) | 2.32 (inactive) | 0.503 (inactive) | 0.566 | 0.825 (inactive) | 0.19 (inactive) | 1.03 |
| C=CCOC(=O)[C@@H]1[C@H]2C(=O)O[C@H](c3ccccc3)[C@H](c3ccccc3)N2[C@H](c2ccc(OCCOC(=O)[C@@H]3C[C@@H]4C(=O)N[C@@H](CCCC[N+](C)(C)C)C(=O)N4[C@@H]3c3ccc(O)cc3)cc2)[C@@]12C(=O)Nc1ccc(I)cc12 | 0.0995 (inactive) | 0.668 | 0.321 (inactive) | 1.12 (inactive) | 3.11 (inactive) | 0.0802 (inactive) | -1.27 | 2.43 (inactive) | 0.0539 (inactive) | 0.718 |
| Cc1ccc(S[C@]2(C(=O)O)CC(=O)N(C3CCCCC3)[C@@H]2c2ccc(CO)cc2I)cc1 | 0.263 (inactive) | 0.32 | 9.32 (active) | 0.692 (inactive) | 0.796 (inactive) | 0.99 (inactive) | 0.0559 | 3.66 (inactive) | -2.04 (inactive) | -1.86 |
| CCCCCCc1nc(Cc2cc(OC)c(OC)c(OC)c2)cc2c1[Si](C(C)C)(C(C)C)OC2 | -0.56 (inactive) | -0.131 | 0.88 (inactive) | -0.221 (inactive) | 0.908 (inactive) | -0.718 (inactive) | 0.552 | -4.01 (inactive) | -1.88 (inactive) | -5.31 |
| COc1cc(NN2C(C(O)c3ccco3)C=CC3C(=O)N(C)C(=O)C32)cc(OC)c1OC (stereo not given) | -1.82 (inactive) | 0.429 | 0.715 (inactive) | 0.959 (inactive) | 0.214 (inactive) | 1.1 (inactive) | -0.808 | -1.95 (inactive) | -3.55 (inactive) | -2.81 |
| Cn1cccc1C(O)C1C=CC2C(=O)N(c3ccccc3)C(=O)C2N1Nc1ccccc1 (stereo not given) | -0.548 (inactive) | 0.358 | 2.42 (inactive) | 1.31 (inactive) | 0.361 (inactive) | 1.44 (inactive) | -0.55 | -1.34 (inactive) | -1.94 (inactive) | -1.81 |
| C#CCN([C@@H](Cc1ccccc1)C(=O)OC)[C@@H](/C=C/C1CC1)[C@H](O)Cc1ccccc1 | -0.634 (inactive) | -0.0538 | 1.09 (inactive) | 0.443 (inactive) | -0.0572 (inactive) | -0.307 (inactive) | -0.169 | -0.284 (inactive) | -0.417 (inactive) | -2.34 |
| CCCC[C@@H](O)C1=C(COC)C[C@H]2C(=O)N(Cc3ccccc3)C(=O)[C@H]2[C@H]1CO | 0.878 (inactive) | -0.103 | 1.83 (inactive) | -0.384 (inactive) | -0.157 (inactive) | 0.133 (inactive) | 0.304 | -0.725 (inactive) | 0.282 (inactive) | 0.373 |
| CCCCNC(=O)c1ccc(C#CC(C)(C)C)c(OC(C)=O)c1 | 0.567 (inactive) | -0.148 | 4.63 (inactive) | 0.802 (inactive) | 2.09 (inactive) | 0.181 (inactive) | 0.355 | -0.137 (inactive) | 0.344 (inactive) | 0.416 |
| CN(C)C(=O)[C@@]1(Cc2ccccc2)N=C(c2ccc(OCCCO)cc2)O[C@H]1c1ccccc1 | 0.756 (inactive) | -0.0171 | 14.9 (active) | 2.63 (inactive) | 1.4 (inactive) | 1.33 (inactive) | -0.39 | -0.896 (inactive) | 0.068 (inactive) | -1.7 |
| COC(=O)c1c(CC[C@@H](CO)NC(=O)N2CCC[C@H]2Cn2cc(C3(O)CCCCC3)nn2)oc(C(C)=O)c1C(=O)OC | -0.955 (inactive) | -0.101 | 1.35 (inactive) | 0.092 (inactive) | 1.14 (inactive) | 0.163 (inactive) | -0.0302 | -0.645 (inactive) | -0.981 (inactive) | -1.37 |
| CC[C@@H]1O[Si](C(C)C)(C(C)C)c2c1cc(-c1cc(C)c(OC)c(C)c1)nc2-c1ccc(Oc2ccccc2)cc1 | -0.109 (inactive) | 0.0101 | -0.261 (inactive) | 0.26 (inactive) | 0.827 (inactive) | 0.311 (inactive) | 0.189 | -1.36 (inactive) | -0.672 (inactive) | -2.04 |
| COc1ccc([Si](C)(C)[C@@H]2[C@@H](CCO)O[C@]3(C(=O)N(Cc4cccc(NC(=O)[C@H](C)O)c4)c4ccccc43)[C@H]2C)cc1 | -1.19 (inactive) | 0.286 | 9.14 (active) | 2.91 (inactive) | -1.04 (inactive) | 1.35 (inactive) | -0.472 | -0.881 (inactive) | 0.436 (inactive) | -0.256 |
| CCOC(=O)C1=C[C@@H](c2ccccc2)N(S(=O)(=O)c2ccc(C)cc2)[C@H]1c1ccc(OC)cc1 | -1.11 (inactive) | 1.02 | 1.18 (inactive) | 1.07 (inactive) | 0.106 (inactive) | 0.512 (inactive) | -0.887 | 0.156 (inactive) | 1.02 (inactive) | -0.348 |
| COc1cc(NN2C(C(O)c3cc(OC)c(OC)c(OC)c3)C=CC3C(=O)N(C)C(=O)C32)cc(OC)c1OC (stereo not given) | -1.12 (inactive) | 0.179 | 0.367 (inactive) | 0.0378 (inactive) | 0.508 (inactive) | 0.853 (inactive) | -0.402 | -1.81 (inactive) | -2.26 (inactive) | -2.51 |
| [N-]=[N+]=NCc1ccccc1[C@@H]1OC(c2ccc(OCCCO)cc2)=N[C@]1(CCS(=O)(=O)c1ccccc1)C(=O)O | -0.0791 (inactive) | 0.186 | 18.8 (active) | 4.31 (inactive) | 0.296 (inactive) | 0.716 (inactive) | -0.0381 | 1.19 (inactive) | 1.33 (inactive) | 2.11 |
| Cc1ccccc1C(O)C1C=CC2C(=O)NC(=O)C2N1Nc1ccccn1 (stereo not given) | -0.908 (inactive) | -0.229 | 0.408 (inactive) | 0.608 (inactive) | -0.0205 (inactive) | 0.68 (inactive) | -1.01 | -0.444 (inactive) | -2.62 (inactive) | -1.27 |
| CC1CC/C=C\[C@H]2OC34C=CCN(C(C)(C)C)C(=O)[C@H]3N(CCCCCO)C(=O)[C@@H]4C2C(=O)O1 (stereo not given in full) | -0.121 (inactive) | -0.0984 | 0.204 (inactive) | 0.437 (inactive) | -0.136 (inactive) | 0.21 (inactive) | -0.333 | 0.673 (inactive) | -0.225 (inactive) | 1.3 |
| O=C1[C@H]2C=C(I)[C@H](C[C@@H]2OCCOCCO)[C@@]12CO2 | -0.878 (inactive) | -0.371 | -0.0899 (inactive) | -0.122 (inactive) | -0.321 (inactive) | -0.235 (inactive) | 0.0332 | 0.578 (inactive) | 0.373 (inactive) | -0.151 |
| COC(=O)c1c(CC[C@@H](CO)NC(=O)N[C@@H](C)Cn2cc(-c3ccccn3)nn2)oc(C(C)=O)c1C(=O)OC | -0.476 (inactive) | -0.106 | 1.71 (inactive) | -1.15 (inactive) | 0.613 (inactive) | -1.08 (inactive) | 0.42 | -3.95 (inactive) | -2.23 (inactive) | -3.06 |
| NC(=O)NCC#Cc1ccc2c(c1)[C@]1(C(=O)N2)[C@H](C(=O)N2CCN(c3ncccn3)CC2)[C@H]2C(=O)O[C@H](c3ccccc3)[C@H](c3ccccc3)N2[C@@H]1c1ccc(O)cc1 | -1.08 (inactive) | 0.141 | -0.362 (inactive) | -0.136 (inactive) | 0.174 (inactive) | -0.302 (inactive) | 0.435 | 1.13 (inactive) | 0.162 (inactive) | 0.437 |
| C=CCNC(=O)[C@@H]1[C@H]2C(=O)O[C@H](c3ccccc3)[C@H](c3ccccc3)N2[C@H](c2ccc(OCCO)cc2)[C@@]12C(=O)N(C(=O)OCCOC)c1ccc(C#Cc3ccc(OC)cc3)cc12 | -0.0604 (inactive) | 0.302 | 3.58 (inactive) | 1.28 (inactive) | 0.0207 (inactive) | 0.776 (inactive) | -0.492 | 1.78 (inactive) | 0.437 (inactive) | 0.986 |
| COc1ccc([Si](C)(C)[C@H]2[C@H](CC(=O)N(CCO)Cc3ccccc3)O[C@@]3(C(=O)N(C)c4c(Br)cc(C)cc43)[C@@H]2C)cc1 | -0.0939 (inactive) | 0.0774 | 18.4 (active) | 3.21 (inactive) | 0.0319 (inactive) | 1.11 (inactive) | 1.83 | -2.5 (inactive) | -0.577 (inactive) | -0.876 |
| CN(C)C(=O)[C@@]1(Cc2ccccc2CN=[N+]=[N-])N=C(c2ccc(OCCCO)cc2)O[C@H]1c1ccccc1N=[N+]=[N-] | -0.383 (inactive) | 1.48 | 29.9 (active) | 26.7 (active) | 2.61 (inactive) | 6.04 (inactive) | 1.76 | -3.42 (inactive) | -0.18 (inactive) | -2.56 |
| CCCNC(=O)[C@@]1(Sc2ccc(C)cc2)CC(=O)N(C2Cc3ccccc3C2)[C@@H]1c1ccc(CO)cc1I | 0.815 (inactive) | 0.844 | 9.9 (active) | 2.14 (inactive) | -0.377 (inactive) | 0.695 (inactive) | -0.303 | 0.716 (inactive) | -0.892 (inactive) | 0.67 |
| C=CCNC(=O)[C@H]1[C@@H]2C(=O)O[C@@H](c3ccccc3)[C@@H](c3ccccc3)N2[C@@H](c2ccccc2OCCO)[C@]12C(=O)N(C(=O)OCCOC)c1ccc(C#CC3(O)CCCCCC3)cc12 | 1.49 (inactive) | 0.25 | 1.58 (inactive) | 0.166 (inactive) | -0.236 (inactive) | -1.57 (inactive) | 2.01 | 1.52 (inactive) | 1.07 (inactive) | 0.729 |
